The values that follow come from PubChem BioAssay (NCATS).

Molecules are shown by their SMILES. Results filed as inconclusive are left out. Values without a mark were called inactive. The source made the active and inactive calls. Calls come from the whole dose curve; as a rule, active = well fitted activation curve with a large enough effect; inconclusive = small, poorly fitted or top-dose-only effect; inactive = no such curve, though single readings can be large or run the other way. Starred links: 1 amine or outer side, 2 acyl side, 3 side chain; linkers in the order of their positions; H or OH if unused. Positions of bridges follow the written chain, without caps; N, C: chain ends. Non-standard residues stand in square brackets, D forms with d. Residues, ends and D or L forms follow the SMILES beside them. ξ: configuration not given here. *: point of attachment. X3 = C[C@@H](Oc1ccc([C@H](N[*:1])C(=O)[*:2])cc1)[C@]1(/C=C\C(=O)[*:3])CO1; d(aIle) = CC[C@H](C)[C@@H](N)C(=O)O; X2 = CC(C)[C@@H](O)C(C)C(=O)*; ξNMeF = CNC(Cc1ccccc1)C(=O)O; ξT = CC(O)C(N)C(=O)O; ξS = NC(CO)C(=O)O
Potency is the fitted concentration of half-maximal effect.

The assay can be described thus: qHTS for activators of Nrf2/ARE signaling pathway screened against the NCATS CANVASS Library (AID 1347391). For activation: 0% is about no effect. Note: nearly all actives have a fitted effect of over 60% in size. Particulars: ARE-bla HepG2, beta-lactamase reporter, 16 h; series mostly up to 46.1 µM; activation: at the top concentration. The text has this: Natural products and their derivatives continue to be wellsprings of nascent therapeutic potential. However, many laboratories have limited resources for biological evaluation, leaving their previously isolated or synthesized compounds largely or completely untested. To address this issue, the Canvass library of natural products was assembled (https://tripod.nih.gov/canvass), in collaboration with academic and industry researchers, for quantitative high-throughput screening (qHTS) across a diverse set of cell-based and biochemical assays. The pure (>85% purity by liquid chromatography/mass spectrometry [LC/MS]) Canvass library of 346 natural products were submitted by 45 academic laboratories and companies around the world. We collected pure natural products to circumvent deconvolution and structure elucidation due to time and resource limitations. The library was formatted into 1536-well plates and evaluated in 50 qHTS (in an 11-pnt concentration series) bioassays with broad scope of disease-relevant mechanisms. The resulting data set from 50 different assays was then systematically analyzed to identify overall trends and specific natural products with interesting biological activities. Reported herein are the results of each individual qHTS and their corresponding assay protocol. This assay measures the activation of the Nrf2/ARE signaling pathway in cells using a beta-lactamase reporter gene. The ARE-bla HepG2 assay (Invitrogen) can detect the up-regulation of the antioxidant response element (ARE) signaling pathway and may be useful for the identification of chemicals that induce oxidative stress. National Center for Advancing Translational Sciences (NCATS), Rockville, MD National Institute of Health (NIH), Bethesda, Maryland
Nrf2/ARE-screen assay protocol: 1. In a white-solid bottom 1536-well plate, 5 uL of ARE-bla HepG2 cell suspension was dispensed using a Multidrop Combi (Thermo Fisher Scientific) at a final concentration of 2000 cells / well. 2. The assay plates were incubated for 5 hours at 37C, 5% CO2. 3. 23 nL of compounds (in DMSO; columns 5-48), vehicle control DMSO, and positive control were pin transferred into the assay plates using the Kalypsis pin tool (Wako USA) equipped with a 1536-well pin heads. This yields a final CANVASS compound concentration of 0.4 nM - 95 uM. 4. The assay plates were incubated for 16 hours at 37C, 5% CO2. 5. After compound treatment, 1 uL per well of CCF4 dye detection reagent was added using the BioRAPTR dispenser. 6. The assay plates were incubated for 2 hours at room temperature. 7. Fluorescence readout was obtained using the Envision plate reader (PerkinElmer) using a 405 nm excitation and 460 nm and 530 nm emission filters. 8. To evaluate cell viability, 4 uL of CellTiter-Glo was added to each wells using the BioRAPTR dispenser followed by a 30 min room temperature incubation. 9. Luminescence was measured using the ViewLux plate reader with clear emission filter and 2x binning, 1 sec exposure settings.
`COC1C(O)C(C)OC(OC2C(Oc3cccc4c(O)c5c(=O)oc6ccc(C)c7c(=O)oc(c34)c5c67)OC(C)C(O)C2O)C1O` (stereo not given): the “activation” value was -53.8%.
Still for that read-out and setting: for `CC(C)CC1C(=O)O[C@H](C(C)C)C(=O)N(C)C(CC(C)C)C(=O)O[C@@H](C(C)C)C(=O)N(C)C(CC(C)C)C(=O)O[C@H](C(C)C)C(=O)N(C)C(CC(C)C)C(=O)O[C@@H](C(C)C)C(=O)N1C` (stereo not given in full) the value was 14.2%.
For the compound `C=C[C@]12C=CCN3CC[C@@]4(c5ccccc5NC(=O)[C@@H]4C1)[C@@H]32`, the Potency is 20.9 µM (active).
In the case of `CC[C@]12C=CCN3CC[C@]4(C(=C(C(=O)OC)C1)Nc1ccccc14)[C@@H]32`, the “activation” value is 15.2%.
`CCC(=O)N[C@@H](C[C@H](C)C(Cl)(Cl)Cl)C(=O)N1C(=O)C=C(OC)[C@@H]1C[C@H](C)C(Cl)Cl`: the “activation” value was 2.36%.
Regarding `CO[C@H]([C@@H](C)[C@H]1O[C@]1(C)C[C@H](C)/C=C/C=C(\C)[C@H]1O[C@@H](CC(=O)O)CC[C@@H]1C)[C@@H](C)O`, the Potency was 0.0066 µM (active).
For `CO[C@@H](/C=C/CC/C=C/C(=O)O)[C@@H](O)[C@H](C)/C=C(\C)[C@H](O)[C@H](C)C(=O)CCCC1CC(=O)NC(=O)C1`, the “activation” value is 7.21%.
On the same count and under the same terms, to `CO[C@H]1[C@H](O[C@H]2CC[C@]3(C=O)[C@H]4CC[C@]5(C)[C@@H](C6=CC(=O)OC6)CC[C@]5(O)[C@@H]4CC[C@]3(O)C2)O[C@H](C)[C@H](O)[C@@H]1OC` belongs -45.1%; to `C[C@]12CCC3[C@@H](CC[C@@H]4C[C@@H](O)CC[C@]34CO)[C@@]1(O)CC[C@@H]2C1=CC(=O)OC1` (stereo not given in full), -8.59%.
Turning to `C1=C2CCCN[C@H]2C2CC1[C@H]1CCCCN1C2` (stereo not given in full), the “activation” value is -5.73%.
Same read-out and setting: to `CC[C@H](C)[C@H]1NC(=O)[C@@H](NC(=O)C(C)[C@H](O)C(C)C)[C@@H](C)OC(=O)C2COC(=O)CNC(=O)/C=C\[C@]3(CO3)[C@@H](C)Oc3ccc(cc3)[C@H](NC1=O)C(=O)N(C)C(Cc1ccccc1)C(=O)NC(C(C)O)C(=O)N2` (stereo not given in full) (X2-T[d(aIle)][X3][ξNMeF][ξT][ξS]; ester 1-C; linker 3-6 via G) belongs 11.4% [at 27.5 µM].
As for `C/C(=C\[C@H](C)C(=O)C[C@H](O)CC1CC(=O)NC(=O)C1)[C@@H]1OC(=O)/C=C/CC/C=C/C=C/[C@@H]1C`, the “activation” value was -47%.
On to `C[C@]12CC(O)C3[C@@H](CC[C@@H]4C[C@@H](O)CC[C@]34CO)[C@@]1(O)CC[C@@H]2C1=CC(=O)OC1` (stereo not given in full), for which the “activation” value is -4.47%.
Turning to `C[N+](C)(C)CCc1c[nH]c2ccccc12`, the “activation” value is -1.11%.
Regarding `O[C@H]1C=C[C@@]23CCN(Cc4cc5c(cc42)OCO5)[C@@H]3C1`, the “activation” value is 5.65%.
On to `CO[C@H]1C[C@H](O[C@H]2[C@@H](O)C[C@H](O[C@H]3CC[C@]4(C=O)[C@H]5CC[C@]6(C)C(C7=CC(=O)OC7)CC[C@]6(O)[C@@H]5CC[C@]4(O)C3)O[C@@H]2C)O[C@H](C)[C@H]1O[C@H]1C[C@@H](OC)[C@@H](O[C@@H]2O[C@H](CO)[C@@H](O)[C@H](O)[C@H]2O)[C@@H](C)O1` (stereo not given in full), for which the “activation” value is -28.8%.
For `C[C@]12CC(O)C3[C@@H](CCC4C[C@@H](O)CC[C@@]43CO)[C@@]1(O)CC[C@@H]2C1=CC(=O)OC1` (stereo not given in full), the “activation” value is -24.2%.
The same measure, in the same setting: to `CCCC[C@@H]1CC[C@H]2CCCC(CCCO)N12` (stereo not given in full) belongs 9.28%.
Turning to `c1ccc2nc3c(cc2c1)[nH]c1ccccc13`, the Potency was 16.6 µM (active).
Turning to `C=C(C)[C@H]1C(=O)c2c3c(cc4c5c(n1c24)[C@@]1(C)[C@@H](CC[C@H]2[C@](C)(/C=C/C=C(\C)C(=O)O)[C@@H](O)CC[C@@]21C)C5)C1=CC(C)(C)OC(C)(C)[C@H]1[C@@H]3O`, the “activation” value is -22.6%.
Take `C/C=C1/CN2C3CC1C1=CCC(=O)N4c5ccccc5[C@@]3(C[C@@H]2C2=C[C@H]3C5CC6N(CC[C@@]67c6ccccc6N(C2=O)[C@@H]37)C/C5=C/C)[C@H]14` (stereo not given in full): the Potency was 7.41 µM (active).
As for `CC[C@@H]1CN2CCC3(Nc4cccc(OC)c4C3=O)[C@@H]2C[C@@H]1/C(=C\OC)C(=O)OC` (stereo not given in full), the “activation” value is -8.4%.
In the case of `CCCCC1CC[C@H]2CCCC(CCC)N12` (stereo not given in full), the “activation” value is 22.9%.
Same read-out and setting: for `C/C=C1/CN2CC[C@@]34c5ccccc5N(C)[C@@H]3[C@@H]2C[C@@H]1[C@H]4C(=O)OC` the value was 14%; for `CC[C@@H]1CN2CCc3c([nH]c4cccc(OC)c34)[C@@H]2C[C@@H]1/C(=C\OC)C(=O)OC`, -68.4%.
